Compounds with a hit are over-represented: about 31% of the library has one in this group of screens.
CYP2C9 activ: human CYP2C9 activators, primary screen, biochemical, luminescence. Cytochrome P450 2C9 (Homo sapiens), P11712. recombinant CYP2C9, luciferin-H conversion; stronger effect = higher value; factor 1 = untreated enzyme, 0 = blocked. activation factor at 5 µM. hit rate 1.4% among 96,000. AID 1024, 2008;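 active = activation factor of 2 or more for CYP2C9 at a 5 µM dose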;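 also: 0 = sulfaphenazole-blocked wells and 1 = vehicle-only wells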
Target sequence (P11712 whole entry, looked up): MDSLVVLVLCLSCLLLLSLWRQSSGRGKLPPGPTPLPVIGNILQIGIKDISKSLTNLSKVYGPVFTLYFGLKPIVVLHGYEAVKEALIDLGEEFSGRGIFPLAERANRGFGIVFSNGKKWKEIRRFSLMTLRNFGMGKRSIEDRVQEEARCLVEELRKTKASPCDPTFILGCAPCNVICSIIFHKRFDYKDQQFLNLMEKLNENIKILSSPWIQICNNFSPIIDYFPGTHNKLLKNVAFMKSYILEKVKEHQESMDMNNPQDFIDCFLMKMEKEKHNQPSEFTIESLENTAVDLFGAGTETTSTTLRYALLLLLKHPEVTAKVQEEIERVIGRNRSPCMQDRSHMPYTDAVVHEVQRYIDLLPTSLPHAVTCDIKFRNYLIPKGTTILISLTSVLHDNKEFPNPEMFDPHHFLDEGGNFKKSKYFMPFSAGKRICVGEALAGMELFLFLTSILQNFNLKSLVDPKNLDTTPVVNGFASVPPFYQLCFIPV
PLAP activator: PLAP enzyme activators, biochemical, luminescence, HTS. Alkaline phosphatase, placental type (Homo sapiens), P05187. purified PLAP enzyme, luminescent substrate read-out; stronger effect = higher value. activation fold at 20 µM. hit rate 1.2% among 96,000; in the data active = activation fold above about 2
CYP2C9 inhib: blockers of cytochrome P450 2C9 activity – biochemical, luminescence, ADME assay, primary screen; P11712; CYP2C9 Supersomes, luciferin-H conversion; inhibition, % at 5 µM; hit rate 20% among 96,000;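 active = blocking of liver enzyme CYP2C9 beyond about 50% at 5 µM, limit read from the data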
CYP2C19 activ: human CYP2C19 activators, primary screen, biochemical, luminescence; Cytochrome P450 2C19 (Homo sapiens), P33261; recombinant CYP2C19, luciferin-H EGE luminescence; stronger effect = higher value; 0 = fully inhibited enzyme, 1 = untreated enzyme; activation factor at 5 µM; 96,000 tested, under 10 active; AID 1025, 2008;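 active = activation factor of at least 2 at 5 µM in the primary screen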;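 also: 0 = wells with 2.5 mM tranylcypromine and 1 = vehicle-only wells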
CYP2C19 inh: blockers of cytochrome P450 2C19 activity – biochemical, luminescence, ADME assay, primary screen; CYP2C19 Supersomes, luciferin-H EGE luminescence, 30 min; inhibition, % at 5 µM; hit rate 21% among 96,000; AID 778, 2007;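 active = CYP2C19 inhibition above a set limit at 5 µM in the primary screen, cut at about 50% in these data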;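 also: plate controls were negative control wells for no effect and 2.5 mM tranylcypromine positive control for full effect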
The depositor's hits bear a star.

How did O=C(NC1CCCC1)C(c1ccccn1)N(C(=O)c1csnn1)C1CC1 (centres undefined) do in these assays?
CYP2C9 activ: 1; PLAP activator: 1.1; CYP2C9 inhib: 4; CYP2C19 activ: 0.9; CYP2C19 inh: 10

How did Cn1c2ccccc2c2c(C(=O)NCc3ccco3)cn(C3CCCCC3)c(=O)c21 do in these assays?
CYP2C9 activ: 0.5; PLAP activator: 1.8; CYP2C9 inhib: 45; CYP2C19 activ: 0.8; CYP2C19 inh: 20

What do the screens show for `CC(C)CNC(=O)CCCc1ccccc1`?
CYP2C9 activ: 0.6; PLAP activator: 1.1; CYP2C9 inhib: 42; CYP2C19 activ: 0.2; CYP2C19 inh: 83*

Results for CCOC(=O)c1ccc2c(c1)nc(COc1ccc3ccccc3c1)n2CC ?
CYP2C9 activ: 0.5; PLAP activator: 0.9; CYP2C9 inhib: 48; CYP2C19 activ: 0.8; CYP2C19 inh: 18

What do the screens show for `O=c1oc2ccccc2c2c1ncn2C1CCCCC1`?
CYP2C9 activ: 0.8; PLAP activator: 1.1; CYP2C9 inhib: 16; CYP2C19 activ: 0.8; CYP2C19 inh: 16

How did C=CCNC(=O)c1cc(=O)c2ccccc2o1 do in these assays?
CYP2C9 activ: 0.8; PLAP activator: 1.1; CYP2C9 inhib: 16; CYP2C19 activ: 0.9; CYP2C19 inh: 9

How did c1coc(CNc2ncnc3sc4c(c23)CCCCC4)c1 do in these assays?
CYP2C9 activ: 0.1; PLAP activator: 1.6; CYP2C9 inhib: 93*; CYP2C19 activ: 0.1; CYP2C19 inh: 87*

How did N#Cc1c(NC(=O)CSc2ncn[nH]2)sc2c1CCCCC2 do in these assays?
CYP2C9 activ: 0.3; PLAP activator: 1.1; CYP2C9 inhib: 71*; CYP2C19 activ: 0.8; CYP2C19 inh: 15

Results for COc1ccc(-n2c(SCC(=O)Nc3nccs3)nnc2-c2ccoc2C)cc1 ?
CYP2C9 activ: 0.4; PLAP activator: 1.2; CYP2C9 inhib: 62*; CYP2C19 activ: 0.2; CYP2C19 inh: 75*

Results for COC(=O)CSc1nc(SCc2ccc(C)cc2)nc2c1CCCC2 ?
CYP2C9 activ: 0; PLAP activator: 1.3; CYP2C9 inhib: 97*; CYP2C19 activ: 0; CYP2C19 inh: 95*

What do the screens show for `COc1ccccc1Nc1nc(C2(C)CCC(=O)O2)cs1` (centres undefined)?
CYP2C9 activ: 0.6; PLAP activator: 1; CYP2C9 inhib: 39; CYP2C19 activ: 0.2; CYP2C19 inh: 81*

Results for c1cncc(-c2nnc(SCc3cccc4ccccc34)o2)c1 ?
CYP2C9 activ: 1.4; PLAP activator: 1.3; CYP2C9 inhib: -39; CYP2C19 activ: 0.5; CYP2C19 inh: 46

How did NC(=O)C1(N2CCCCC2)CCN(c2ccc3nnc(-c4ccccc4)n3n2)CC1 do in these assays?
CYP2C9 activ: 0.3; PLAP activator: 1.4; CYP2C9 inhib: 68*; CYP2C19 activ: 0.2; CYP2C19 inh: 78*

How did Cn1c(=O)cc(OCC(=O)NCc2ccccn2)c2ccccc21 do in these assays?
CYP2C9 activ: 1.5; PLAP activator: 1; CYP2C9 inhib: -54; CYP2C19 activ: 0.9; CYP2C19 inh: 8

Results for Cc1ccc(-c2nc3sc4c(c3c(=O)n2N)CCCC4)cc1 ?
CYP2C9 activ: 0.4; PLAP activator: 0.8; CYP2C9 inhib: 58*; CYP2C19 activ: 0.8; CYP2C19 inh: 23

How did CCCCCCNC(=O)c1c(O)c2ccccc2[nH]c1=O do in these assays?
CYP2C9 activ: 0.7; PLAP activator: 1.1; CYP2C9 inhib: 28; CYP2C19 activ: 0.8; CYP2C19 inh: 18

How did CCOC(=O)C1=C(C)N=C2c3ccccc3C(=O)C2C1c1ccccc1 (centres undefined) do in these assays?
CYP2C9 activ: 0.4; PLAP activator: 1; CYP2C9 inhib: 56*; CYP2C19 activ: 0.8; CYP2C19 inh: 17

Results for Cc1ccc(S(=O)(=O)N(C)Cc2nc(-c3ccc(Br)cc3)no2)cc1 ?
CYP2C9 activ: 1; PLAP activator: 0.6; CYP2C9 inhib: -3; CYP2C19 activ: 0.8; CYP2C19 inh: 20

What do the screens show for `O=C1C(NS(=O)(=O)c2cccs2)=C(N2CCN(c3ccccc3)CC2)C(=O)c2ccccc21`?
CYP2C9 activ: 0.4; PLAP activator: 1.3; CYP2C9 inhib: 63*; CYP2C19 activ: 0.7; CYP2C19 inh: 29

How did COc1cc(Cl)c(C)cc1NC(=O)COc1ccccc1[N+](=O)[O-] do in these assays?
CYP2C9 activ: 0.8; PLAP activator: 0.9; CYP2C9 inhib: 24; CYP2C19 activ: 0.9; CYP2C19 inh: 14

How did CC(=O)Nc1ccc(S(=O)(=O)NCc2ccc(C(=O)NCc3ccc(Cl)cc3)cc2)cc1 do in these assays?
CYP2C9 activ: 0.6; PLAP activator: 1.1; CYP2C9 inhib: 38; CYP2C19 activ: 1.1; CYP2C19 inh: -8

Results for N#Cc1ccc(Nc2ccccc2)c(N)c1 ?
CYP2C9 activ: 0.8; PLAP activator: 0.9; CYP2C9 inhib: 23; CYP2C19 activ: 0.7; CYP2C19 inh: 33

What do the screens show for `OC(COc1ccc2ccccc2c1Br)Cn1ccnc1` (centres undefined)?
CYP2C9 activ: 0; PLAP activator: 1.1; CYP2C9 inhib: 96*; CYP2C19 activ: 0; CYP2C19 inh: 99*

What do the screens show for `Cc1cc(Cl)c(OCCCSc2nc(C)cc(=O)[nH]2)c(Br)c1`?
CYP2C9 activ: 0.7; PLAP activator: 1; CYP2C9 inhib: 26; CYP2C19 activ: 0.9; CYP2C19 inh: 9

What do the screens show for `COc1ccc2cc(C(c3nnnn3Cc3ccccc3)N3CCCCCC3)c(=O)[nH]c2c1` (centres undefined)?
CYP2C9 activ: 0.3; PLAP activator: 1.5; CYP2C9 inhib: 70*; CYP2C19 activ: 0.3; CYP2C19 inh: 70*

What do the screens show for `Cc1cc(C)nc(-n2nc(C)c3c(=O)[nH]c(C(F)(F)F)nc32)n1`?
CYP2C9 activ: 1; PLAP activator: 0.9; CYP2C9 inhib: 4; CYP2C19 activ: 0.9; CYP2C19 inh: 9

How did CCc1ccc(N(CC(=O)O)S(=O)(=O)c2c(C)noc2C)cc1 do in these assays?
CYP2C9 activ: 0.7; PLAP activator: 1.2; CYP2C9 inhib: 25; CYP2C19 activ: 1; CYP2C19 inh: -2

How did CCOC(=O)C1CCN(CC(=O)Nc2c(C(=O)OC)[nH]c3ccc(Cl)cc23)CC1 do in these assays?
CYP2C9 activ: 0.5; PLAP activator: 0.9; CYP2C9 inhib: 45; CYP2C19 activ: 0.3; CYP2C19 inh: 73*

How did CCC1CCCCN1C1Sc2ccc(C(=O)OC)cc2NC1=O (centres undefined) do in these assays?
CYP2C9 activ: 0.9; PLAP activator: 1.3; CYP2C9 inhib: 12; CYP2C19 activ: 0.7; CYP2C19 inh: 34

How did Cn1nc(CC(=O)NCCN2C(=O)CSC2=O)c2ccccc2c1=O do in these assays?
CYP2C9 activ: 1.2; PLAP activator: 1.2; CYP2C9 inhib: -15; CYP2C19 activ: 0.3; CYP2C19 inh: 70*

How did CCOc1ccc(C/C(N)=N/n2cnnc2)cc1 do in these assays?
CYP2C9 activ: 1.1; PLAP activator: 0.8; CYP2C9 inhib: -7; CYP2C19 activ: 1.1; CYP2C19 inh: -7

Screening results: PubChem BioAssay, Sanford-Burnham Center for Chemical Genomics
